From PubChem BioAssay (Tox21)
Records with an inconclusive call do not appear. A call without a number means that no potency is given here. A number with no mark means an inactive call. Activity calls are given as the source filed them. Calls come from the whole dose curve; as a rule, active = well fitted curve in the direction sought with a large enough effect in the repeat runs; inconclusive = weak or mixed curves; inactive = no such curve, though single readings can be large; an effect the other way counts as inactive or inconclusive.

Legend:
[1] = molecular target: Nuclear receptor subfamily 1 group I member 2 (Homo sapiens) (UniProt O75469); assay: Human pregnane X receptor (PXR) small molecule agonists, qHTS assay (AID 1346982); details: PXR-Luc HepG2, CYP3A4 luciferase reporter, 24 h; series mostly up to 92.4 µM; note: nearly all actives have a fitted effect of over 35% in size
Method in brief: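 Reporter HepG2 cells expressing PXR-Luc are cultured in charcoal-stripped FBS (5%), treated with compounds for 24 hr at 37 C, and assayed by ONE-Glo luminescence after 30 min at room temperature.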

[2] = molecular target: Cytochrome P450 2C19 (Homo sapiens) (UniProt P33261); assay: Cytochrome P450 Family 2 Subfamily C Member 19 (CYP2C19) small molecule antagonists: luciferase reporter qHTS assay (AID 1671197); details: P450-Glo CYP2C19 enzyme, luciferin luminescence, 1 h; series mostly up to 115 µM; note: nearly all actives have a fitted effect of over 65% in size
Method in brief: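 Luminescent readout of CYP2C19 activity: luciferin product detected 20 min after adding detection reagent. Before that, compound and enzyme-substrate mix preincubated 10 min at room temperature; NADPH-regenerating system started a 1 h, 37C reaction. Ketoconazole as positive control.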

[3] = molecular target: Cytochrome P450 2C9 (Homo sapiens) (UniProt P11712); assay: Cytochrome P450 Family 2 Subfamily C Member 9 (CYP2C9) small molecule antagonists: luciferase reporter qHTS assay (AID 1671198); details: P450-Glo CYP2C9 enzyme assay, luciferin luminescence; series mostly up to 115 µM; note: nearly all actives have a fitted effect of over 50% in size
Method in brief: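 CYP2C9 activity was measured with a P450-Glo proluciferin substrate. Enzyme–substrate mix was held with compound for 10 min at room temperature, then NADPH regeneration solution was added for 1 h at 37C. Luciferin product was read as luminescence.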

[4] = molecular target: Cytochrome P450 1A2 (Homo sapiens) (UniProt P05177); assay: Cytochrome P450 Family 1 Subfamily A Member 2 (CYP1A2) small molecule antagonists: luciferase reporter qHTS assay (AID 1671199); details: P450-Glo CYP1A2 enzyme, luciferin luminescence, 1 h; series mostly up to 115 µM; note: nearly all actives have a fitted effect of over 50% in size
Method in brief: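 Steps: enzyme-substrate mix dispensed; test compounds and furafylline control pinned in; 10 min room temperature; NADPH regeneration solution added, 1 h; reaction stopped with luciferin detection reagent; luminescence read after 20 min.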

[5] = molecular target: Voltage-gated inwardly rectifying potassium channel KCNH2 (Homo sapiens) (UniProt Q12809); assay: Human Ether-a-go-go-Related Gene (hERG) channel small molecule antagonists: fluorescence cell-based qHTS assay (AID 1671200); details: hERG-U2OS cells, FluxOR thallium flux fluorescence; series mostly up to 76.8 µM; note: nearly all actives have a fitted effect of over 50% in size
Method in brief: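 Fluorescence at 540 nm emission (480 nm excitation) was recorded kinetically for 2 min at 1-second intervals once the thallium-containing stimulus reached cells previously loaded with FluxOR II dye.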

[6] = molecular target: Cytochrome P450 3A4 (Homo sapiens) (UniProt P08684); assay: Cytochrome P450 Family 3 Subfamily A Member 4 (CYP3A4) small molecule antagonists: luciferase reporter qHTS assay (AID 1671201); details: P450-Glo CYP3A4 enzyme, luciferin luminescence, 1 h; series mostly up to 115 µM; note: nearly all actives have a fitted effect of over 50% in size
Method in brief: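 qHTS, 1536-well. CYP3A4 + proluciferin substrate, cpd 10 min RT → NADPH regen 1 h RT → detection reagent 20 min → luminescence (RLU). Ketoconazole positive control.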

[7] = molecular target: Cytochrome P450 2D6 (Homo sapiens) (UniProt P10635); assay: Cytochrome P450 Family 2 Subfamily D Member 6 (CYP2D6) small molecule antagonists: luciferase reporter qHTS assay (AID 1671196); details: P450-Glo CYP2D6 enzyme assay, luciferin luminescence, 1 h; series mostly up to 115 µM; note: nearly all actives have a fitted effect of over 50% in size
Method in brief: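 Test chemicals meet CYP2D6 plus proluciferin substrate (10 min, RT); NADPH regenerating solution then drives turnover for 1 h. Detection reagent halts the reaction; luminescence measured after 20 min.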
Potency is the fitted concentration of half-maximal effect.

Sequence of Voltage-gated inwardly rectifying potassium channel KCNH2 (Homo sapiens) (Q12809 whole entry, looked up): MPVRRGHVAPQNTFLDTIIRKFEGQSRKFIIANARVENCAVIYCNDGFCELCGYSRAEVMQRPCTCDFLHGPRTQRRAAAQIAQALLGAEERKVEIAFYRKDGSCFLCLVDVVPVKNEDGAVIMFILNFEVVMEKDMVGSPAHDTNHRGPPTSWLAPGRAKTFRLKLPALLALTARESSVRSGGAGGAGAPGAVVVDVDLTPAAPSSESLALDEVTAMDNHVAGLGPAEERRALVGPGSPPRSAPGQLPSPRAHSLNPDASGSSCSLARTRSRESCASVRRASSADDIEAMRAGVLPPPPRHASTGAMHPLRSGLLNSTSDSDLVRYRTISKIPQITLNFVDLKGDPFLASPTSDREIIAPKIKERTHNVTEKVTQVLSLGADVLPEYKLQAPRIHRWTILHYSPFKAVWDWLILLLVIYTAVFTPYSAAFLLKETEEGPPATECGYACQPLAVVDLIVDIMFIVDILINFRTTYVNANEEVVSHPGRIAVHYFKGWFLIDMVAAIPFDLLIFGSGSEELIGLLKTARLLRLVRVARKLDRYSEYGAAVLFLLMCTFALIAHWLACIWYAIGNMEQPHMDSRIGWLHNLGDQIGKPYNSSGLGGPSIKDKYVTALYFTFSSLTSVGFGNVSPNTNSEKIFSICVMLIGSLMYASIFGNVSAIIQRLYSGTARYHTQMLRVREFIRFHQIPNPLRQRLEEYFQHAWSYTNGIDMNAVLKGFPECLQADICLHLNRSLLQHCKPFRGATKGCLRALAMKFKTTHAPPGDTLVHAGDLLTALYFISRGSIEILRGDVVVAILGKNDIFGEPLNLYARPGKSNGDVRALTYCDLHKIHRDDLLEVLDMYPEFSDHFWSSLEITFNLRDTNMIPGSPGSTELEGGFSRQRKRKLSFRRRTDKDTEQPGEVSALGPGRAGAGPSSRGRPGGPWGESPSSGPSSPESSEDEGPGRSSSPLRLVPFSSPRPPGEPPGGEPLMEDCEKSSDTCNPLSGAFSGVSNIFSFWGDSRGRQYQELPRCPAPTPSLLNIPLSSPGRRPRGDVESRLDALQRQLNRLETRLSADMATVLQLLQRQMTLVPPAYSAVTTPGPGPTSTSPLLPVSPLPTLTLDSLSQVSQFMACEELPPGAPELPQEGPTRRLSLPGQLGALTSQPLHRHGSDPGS
Sequence of Nuclear receptor subfamily 1 group I member 2 (Homo sapiens) (O75469 whole entry, looked up): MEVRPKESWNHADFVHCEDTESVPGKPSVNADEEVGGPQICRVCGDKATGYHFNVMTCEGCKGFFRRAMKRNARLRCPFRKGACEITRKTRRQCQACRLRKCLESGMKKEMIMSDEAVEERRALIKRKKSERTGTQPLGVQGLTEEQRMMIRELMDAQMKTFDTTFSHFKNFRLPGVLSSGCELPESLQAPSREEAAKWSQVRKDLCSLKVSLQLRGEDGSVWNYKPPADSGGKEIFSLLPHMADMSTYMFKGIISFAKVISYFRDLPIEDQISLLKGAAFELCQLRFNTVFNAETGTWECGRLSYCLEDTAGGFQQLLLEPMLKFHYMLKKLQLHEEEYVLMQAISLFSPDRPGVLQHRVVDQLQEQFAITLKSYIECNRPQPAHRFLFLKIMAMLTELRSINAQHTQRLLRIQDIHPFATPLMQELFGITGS
Sequence of Cytochrome P450 2C19 (Homo sapiens) (P33261 whole entry, looked up): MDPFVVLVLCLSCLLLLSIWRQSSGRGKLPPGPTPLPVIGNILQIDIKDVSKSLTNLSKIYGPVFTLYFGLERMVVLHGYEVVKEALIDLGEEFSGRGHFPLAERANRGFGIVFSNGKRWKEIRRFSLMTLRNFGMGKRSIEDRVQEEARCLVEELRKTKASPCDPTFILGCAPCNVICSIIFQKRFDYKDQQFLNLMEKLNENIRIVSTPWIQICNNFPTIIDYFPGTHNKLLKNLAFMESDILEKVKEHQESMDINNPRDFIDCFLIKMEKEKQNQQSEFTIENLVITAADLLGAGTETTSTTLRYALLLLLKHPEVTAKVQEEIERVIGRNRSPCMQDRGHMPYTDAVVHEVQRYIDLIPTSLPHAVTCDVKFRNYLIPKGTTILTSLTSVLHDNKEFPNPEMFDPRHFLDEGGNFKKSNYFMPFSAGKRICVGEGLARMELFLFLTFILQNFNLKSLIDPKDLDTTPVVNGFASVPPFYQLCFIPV
Sequence of Cytochrome P450 1A2 (Homo sapiens) (P05177 whole entry, looked up): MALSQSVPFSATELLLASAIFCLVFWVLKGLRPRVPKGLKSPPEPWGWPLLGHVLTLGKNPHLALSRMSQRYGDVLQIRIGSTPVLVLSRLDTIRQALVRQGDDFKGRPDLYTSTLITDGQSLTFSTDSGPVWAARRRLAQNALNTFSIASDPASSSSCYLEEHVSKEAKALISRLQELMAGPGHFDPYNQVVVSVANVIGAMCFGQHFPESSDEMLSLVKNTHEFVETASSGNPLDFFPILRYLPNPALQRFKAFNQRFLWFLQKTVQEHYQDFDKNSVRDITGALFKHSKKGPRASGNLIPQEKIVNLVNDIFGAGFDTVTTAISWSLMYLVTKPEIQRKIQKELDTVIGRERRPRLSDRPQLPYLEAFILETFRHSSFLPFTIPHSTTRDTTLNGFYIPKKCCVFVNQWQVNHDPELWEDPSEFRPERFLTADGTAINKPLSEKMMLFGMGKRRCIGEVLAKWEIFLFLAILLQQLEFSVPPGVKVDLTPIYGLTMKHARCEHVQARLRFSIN
Sequence of Cytochrome P450 2C9 (Homo sapiens) (P11712 whole entry, looked up): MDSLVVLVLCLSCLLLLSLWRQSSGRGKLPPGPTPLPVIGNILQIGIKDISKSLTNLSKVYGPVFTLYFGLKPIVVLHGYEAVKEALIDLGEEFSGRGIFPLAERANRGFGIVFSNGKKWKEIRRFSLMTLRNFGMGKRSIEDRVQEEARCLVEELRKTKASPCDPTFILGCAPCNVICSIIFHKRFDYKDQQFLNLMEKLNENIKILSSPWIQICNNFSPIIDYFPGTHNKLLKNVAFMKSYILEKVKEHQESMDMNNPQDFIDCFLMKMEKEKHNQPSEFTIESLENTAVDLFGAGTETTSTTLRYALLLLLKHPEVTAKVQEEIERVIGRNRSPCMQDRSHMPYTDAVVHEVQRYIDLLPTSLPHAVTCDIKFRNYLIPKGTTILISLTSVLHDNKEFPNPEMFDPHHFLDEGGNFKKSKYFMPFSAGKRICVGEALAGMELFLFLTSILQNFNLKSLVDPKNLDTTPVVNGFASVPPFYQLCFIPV
Sequence of Cytochrome P450 3A4 (Homo sapiens) (P08684 whole entry, looked up): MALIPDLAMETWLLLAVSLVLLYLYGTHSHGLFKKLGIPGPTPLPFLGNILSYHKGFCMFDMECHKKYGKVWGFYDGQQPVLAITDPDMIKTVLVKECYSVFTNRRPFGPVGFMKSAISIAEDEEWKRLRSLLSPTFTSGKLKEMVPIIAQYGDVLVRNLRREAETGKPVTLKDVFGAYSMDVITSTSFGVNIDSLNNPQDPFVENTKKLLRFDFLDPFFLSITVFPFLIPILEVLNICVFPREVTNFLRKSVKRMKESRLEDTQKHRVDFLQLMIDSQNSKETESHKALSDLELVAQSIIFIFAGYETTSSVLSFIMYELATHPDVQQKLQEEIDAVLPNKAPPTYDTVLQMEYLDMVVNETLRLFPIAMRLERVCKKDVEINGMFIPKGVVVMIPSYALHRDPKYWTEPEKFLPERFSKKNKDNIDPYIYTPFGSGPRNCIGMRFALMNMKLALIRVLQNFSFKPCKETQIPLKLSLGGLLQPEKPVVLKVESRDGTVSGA
Sequence of Cytochrome P450 2D6 (Homo sapiens) (P10635 whole entry, looked up): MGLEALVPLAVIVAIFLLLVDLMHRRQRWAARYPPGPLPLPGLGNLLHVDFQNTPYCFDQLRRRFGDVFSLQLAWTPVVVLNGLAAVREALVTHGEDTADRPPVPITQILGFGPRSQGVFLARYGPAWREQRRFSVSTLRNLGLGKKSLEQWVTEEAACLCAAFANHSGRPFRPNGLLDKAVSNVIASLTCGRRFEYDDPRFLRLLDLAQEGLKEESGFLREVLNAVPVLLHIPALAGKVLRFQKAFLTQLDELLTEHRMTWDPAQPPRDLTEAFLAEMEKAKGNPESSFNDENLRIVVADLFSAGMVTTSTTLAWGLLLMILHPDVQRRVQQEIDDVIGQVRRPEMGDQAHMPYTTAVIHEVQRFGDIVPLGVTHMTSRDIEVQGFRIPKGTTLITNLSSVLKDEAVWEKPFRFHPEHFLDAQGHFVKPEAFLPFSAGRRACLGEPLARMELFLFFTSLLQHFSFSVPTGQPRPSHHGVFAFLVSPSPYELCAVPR

CCC(=O)OCCC(C)CCC=C(C)C (stereo unspecified)
Potency [1]: inactive
Potency [2]: 20 µM (active)
Potency [3]: 25.2 µM (active)
Potency [4]: 39.9 µM (active)
Potency [5]: inactive
Potency [6]: 12.6 µM (active)

CNC(=O)NC
Potency [1]: inactive
Potency [7]: inactive
Potency [3]: inactive
Potency [4]: inactive

CCCC(C)CC (stereo unspecified)
Potency [1]: inactive
Potency [7]: inactive
Potency [3]: inactive
Potency [4]: 35 µM (active)
Potency [5]: inactive
Potency [6]: inactive

C=CCOCC(O)CCl (stereo unspecified)
Potency [1]: inactive
Potency [7]: inactive
Potency [5]: inactive
Potency [6]: inactive

C=CCOC(=O)c1ccc(C(=O)OCC=C)c(C(=O)OCC=C)c1
Potency [1]: inactive
Potency [2]: 0.159 µM (active)
Potency [3]: 0.399 µM (active)
Potency [4]: 6.33 µM (active)
Potency [5]: inactive
Potency [6]: 1.78 µM (active)

CCN(CC)C(=O)C1CN2CCc3cc(OC)c(OC)cc3C2CC1OC(C)=O (stereo unspecified)
Potency [1]: inactive
Potency [2]: inactive
Potency [3]: inactive
Potency [4]: inactive
Potency [5]: inactive

CCOC(=O)CCCCCCCCC(=O)OCC
Potency [1]: inactive
Potency [7]: inactive
Potency [3]: 31.7 µM (active)
Potency [4]: 44.8 µM (active)
Potency [5]: inactive
Potency [6]: inactive

Nc1cc(C(=O)O)ccc1Cl
Potency [1]: inactive
Potency [7]: inactive
Potency [3]: inactive
Potency [4]: inactive
Potency [5]: inactive

CC(C)CCO
Potency [1]: inactive
Potency [7]: inactive
Potency [3]: inactive
Potency [4]: inactive
Potency [5]: inactive

CN(C)CCCNCCC#N
Potency [1]: inactive
Potency [7]: inactive
Potency [3]: inactive
Potency [5]: inactive
Potency [6]: inactive

O=C(COCCOCCOCC(=O)Nc1c(I)cc(I)c(C(=O)O)c1I)Nc1c(I)cc(I)c(C(=O)O)c1I
Potency [1]: inactive
Potency [2]: 34.7 µM (active)
Potency [3]: inactive
Potency [4]: inactive
Potency [5]: inactive
Potency [6]: inactive

CC(C)COC(=O)/C=C/c1ccccc1
Potency [1]: inactive
Potency [7]: inactive
Potency [4]: 28.3 µM (active)

CCOc1ccc(NC(=O)OC(C)C)cc1OCC
Potency [1]: 48.6 µM (active)
Potency [2]: 71 µM (active)
Potency [3]: inactive
Potency [4]: 5.03 µM (active)
Potency [5]: inactive
Potency [6]: inactive

Cc1nc([N+](=O)[O-])cn1-c1ccc([N+](=O)[O-])cc1
Potency [1]: inactive
Potency [2]: inactive
Potency [3]: inactive
Potency [4]: inactive
Potency [5]: inactive

CCCCC(CC)COC(=O)c1ccccc1 (stereo unspecified)
Potency [1]: inactive
Potency [7]: inactive
Potency [2]: inactive
Potency [4]: 28.3 µM (active)
Potency [6]: inactive

C=CCOc1c(Br)cc(Br)cc1Br
Potency [1]: inactive
Potency [2]: 7.96 µM (active)
Potency [3]: 8.94 µM (active)
Potency [4]: 2.83 µM (active)
Potency [5]: inactive

C=C(C)C(=O)OC
Potency [1]: inactive
Potency [7]: inactive
Potency [3]: inactive
Potency [4]: inactive
Potency [5]: inactive
Potency [6]: inactive

CCCCC(CC)CNC(=O)CC(C)OC(=O)CCC(=O)O (stereo unspecified)
Potency [1]: inactive
Potency [7]: 17.4 µM (active)
Potency [4]: inactive
Potency [5]: inactive

Cc1nc2n(c(=O)c1CCN1CCC(C(=O)c3ccc(F)cc3)CC1)CCS2
Potency [1]: inactive
Potency [7]: 0.49 µM (active)
Potency [2]: inactive
Potency [5]: 9.52 µM (active)

COC(OC)C(C)c1ccccc1 (stereo unspecified)
Potency [1]: inactive
Potency [7]: inactive
Potency [3]: inactive
Potency [6]: inactive

CC(C)c1ccccc1O
Potency [1]: inactive
Potency [7]: inactive
Potency [2]: inactive
Potency [6]: inactive

CCOC(=O)CCc1ccccc1
Potency [1]: inactive
Potency [7]: inactive
Potency [3]: inactive
Potency [6]: inactive

Cc1ccccc1C(=O)N1CC/C(=N\OS(=O)(=O)O)c2ccc(Cl)cc21
Potency [1]: inactive
Potency [7]: inactive
Potency [3]: 4.36 µM (active)
Potency [4]: inactive
Potency [5]: inactive

CCOC(=O)C(=O)c1csc(NC=O)n1
Potency [1]: inactive
Potency [2]: inactive
Potency [3]: inactive
Potency [4]: 19.5 µM (active)
Potency [5]: inactive
Potency [6]: inactive

CC1=NN(c2ccc(S(=O)(=O)O)cc2)C(=O)C1N=Nc1ccccc1 (stereo unspecified)
Potency [1]: inactive
Potency [7]: inactive
Potency [2]: inactive
Potency [4]: inactive
Potency [5]: inactive
Potency [6]: inactive

O=C(O)c1ccccc1C(=O)Nc1ccc(S(=O)(=O)Nc2nccs2)cc1
Potency [1]: inactive
Potency [7]: inactive
Potency [3]: inactive
Potency [4]: inactive
Potency [5]: inactive
Potency [6]: inactive

Cc1ccccc1OCC1CO1 (stereo unspecified)
Potency [1]: inactive
Potency [7]: inactive
Potency [3]: inactive
Potency [4]: inactive
Potency [5]: inactive

CNC(=O)C(c1ccccc1)c1ccccc1
Potency [1]: inactive
Potency [7]: inactive
Potency [2]: 20 µM (active)
Potency [5]: inactive
Potency [6]: inactive

CCCCCCCCOC(C)=O
Potency [1]: inactive
Potency [7]: inactive
Potency [3]: inactive
Potency [4]: inactive
Potency [6]: inactive
